Bioassay records (PubChem)
EPAC1 antag: antagonists of human EPAC1 | EPAC1 GEF assay, Rap1b-BODIPY-GDP exchange fluorescence | Potency, µM (series often up to 115 µM), hits mostly inhibitors | hit rate 0.14% among 360,000 | AID 720709; note: nearly all actives have a fitted effect of over 50% in size
RGS4 inh: human RGS4 inhibition; P49798; Transcreener GDP fluorescence polarization, RGS4-accelerated GTP hydrolysis; Potency, µM (titrated, usually from 114 µM), most hits filed as inhibitors; hit rate 0.039% among 390,000; AID 504845; note: nearly all actives have a fitted effect of over 75% in size
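MLSMR compounds (23 nl, pin-transferred) preincubated 10 min at room temperature with a 500nM (2x) first reagent, then RGS4 at 900nM (2x) plus Transcreener GDP mix added; fluorescence polarization (620/688 nm) read before and after 90 min at 30 °C.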
EPAC1 agonist: activates human EPAC1 exchange factor. hit rate 0.073% among 360,000. EPAC1 agonist qHTS, biochemical assay; response scale: 100% = response to 6.5 mM cAMP. Potency, µM (series often up to 154 µM), hits mostly activators. AID 720707. O95398; note: nearly all actives have a fitted effect of over 60% in size
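Read-out is the fluorescence drop as BODIPY-GDP leaves Rap1B (480 nm excitation, 540 nm emission), recorded every 5 minutes over 30 minutes. Reactions held 100 nM EPAC1, 250 nM Rap1B–BODIPY-GDP and 50 uM GDP, with 6.5 mM cAMP setting full activation.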
EPAC2 antagonist: EPAC2 (human) antagonism; EPAC2 GEF exchange of Rap1B-BODIPY-GDP, fluorescence; Potency, µM (series often up to 114 µM), hits mostly inhibitors; hit rate 0.18% among 360,000; Q8WZA2; note: nearly all actives have a fitted effect of over 45% in size
Target sequence (Q8WZA2 whole entry, looked up): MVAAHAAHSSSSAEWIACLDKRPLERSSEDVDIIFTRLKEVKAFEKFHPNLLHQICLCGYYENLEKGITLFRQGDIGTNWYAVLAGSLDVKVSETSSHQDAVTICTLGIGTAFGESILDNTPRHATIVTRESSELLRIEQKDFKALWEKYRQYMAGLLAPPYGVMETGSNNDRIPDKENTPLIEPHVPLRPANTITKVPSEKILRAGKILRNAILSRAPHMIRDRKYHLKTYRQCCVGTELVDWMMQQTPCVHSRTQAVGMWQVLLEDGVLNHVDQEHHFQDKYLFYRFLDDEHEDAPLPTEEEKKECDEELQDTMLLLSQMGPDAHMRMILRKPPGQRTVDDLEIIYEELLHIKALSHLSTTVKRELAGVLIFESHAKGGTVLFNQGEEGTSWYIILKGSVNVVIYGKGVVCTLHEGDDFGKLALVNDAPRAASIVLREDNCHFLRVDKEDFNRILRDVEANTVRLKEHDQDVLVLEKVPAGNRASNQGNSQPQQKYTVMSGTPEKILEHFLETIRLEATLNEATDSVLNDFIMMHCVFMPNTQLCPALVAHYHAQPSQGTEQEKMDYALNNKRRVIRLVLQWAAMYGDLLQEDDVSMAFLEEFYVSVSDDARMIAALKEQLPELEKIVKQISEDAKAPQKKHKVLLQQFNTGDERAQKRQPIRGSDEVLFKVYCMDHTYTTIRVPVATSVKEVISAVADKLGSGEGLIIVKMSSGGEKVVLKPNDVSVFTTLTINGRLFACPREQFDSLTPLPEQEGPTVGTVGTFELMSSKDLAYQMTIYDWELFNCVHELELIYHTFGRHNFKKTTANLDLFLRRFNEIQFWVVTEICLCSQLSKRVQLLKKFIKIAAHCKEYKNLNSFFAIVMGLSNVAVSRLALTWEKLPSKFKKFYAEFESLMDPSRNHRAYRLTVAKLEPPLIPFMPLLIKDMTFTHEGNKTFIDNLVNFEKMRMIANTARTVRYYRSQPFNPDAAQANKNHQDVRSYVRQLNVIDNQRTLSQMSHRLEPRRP
EPAC2 agonist: activates human EPAC2 exchange factor; Potency, µM (highest dose often 154 µM), actives largely listed as activators; Q8WZA2; AID 720711; EPAC2 activation, biochemical qHTS; response scale: 100% = 6.5 mM cAMP response; hit rate 0.079% among 360,000; note: nearly all actives have a fitted effect of over 50% in size
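Exchange assay: 100 nM EPAC2 with 250 nM Rap1B-BODIPY-GDP and 50 uM GDP. Fluorescence (ex 480/em 540 nm) read every 5 min for 30 min at room temperature. Data normalized to 6.5 mM cAMP as agonist control.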
BRCA1 expr up: BRCA1 expression activation. MCF7-BRCA1-FFLuc reporter, luminescence, 48 h; response scale: scaled: vehicle 0%, 10 µM genistein 100%. hit rate 1.1% among 380,000. Potency, µM (series often up to 46.1 µM), hits mostly activators. AID 624202; note: nearly all actives have a fitted effect of over 80% in size
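48 h compound treatment of MCF7-BRCA1-FFLuc cells (phenol-red free MEM, 37 °C), then 15 min with luciferase substrate and luminescence imaging.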
Large screens that a line does not name were inactive. Hits are enriched below; roughly 1.3% of the tested compounds scored in any of these assays. Calls come from the whole dose curve; as a rule, active = well fitted curve in the direction sought with a large enough effect; inconclusive = small, poorly fitted or top-dose-only effect, or another doubt; inactive = no such curve, though single readings can be large; an effect the other way counts as inactive or inconclusive.

Brc1csc(CN2CCc3nc(Nc4ccccc4)ncc3C2)c1	none (no result: EPAC1 antag, EPAC1 agonist, EPAC2 antagonist, EPAC2 agonist, BRCA1 expr up)
O=C1CN(c2ccccc2)C(=S)N1C(=O)c1ccccc1	RGS4 inh inconclusive, BRCA1 expr up 7.08µM
O=C(Nc1ccc2c(c1)Cc1cc([N+](=O)[O-])ccc1-2)C(F)(F)F	BRCA1 expr up 4µM
Cc1ccc(NS(=O)(=O)c2cc(Br)cnc2N)c(Cl)c1	none
Cc1ccc(C(=O)N2CCc3ccccc32)cc1	BRCA1 expr up 11µM
NC(=O)c1sc2nc3c(c(-c4ccco4)c2c1N)CCCC3	none
CCN(CC)c1ccc(/C=C2\C=Cc3ccccc32)cc1	BRCA1 expr up 4.47µM (no result: EPAC1 antag, RGS4 inh, EPAC1 agonist, EPAC2 antagonist, EPAC2 agonist)
COc1ccc(NC(=O)Nc2ccc(F)cc2F)cc1	BRCA1 expr up 10µM
O=C(CCN1C(=O)/C(=C\C=C\c2ccccc2)SC1=S)Nc1cccc(C(=O)O)c1	EPAC1 antag inconclusive, RGS4 inh inconclusive, BRCA1 expr up 6.31µM
CC1CCN(c2ccc3c(c2)S(=O)(=O)c2cccc(C(=O)NC4CCCCC4)c2C3=O)CC1	EPAC1 agonist 28.2µM, EPAC2 agonist 50.1µM
Cc1ccc2nc(-c3ccc(N4C(=NC(=O)CCC(=O)O)SC5CS(=O)(=O)CC54)cc3)sc2c1 (configuration not stated)	BRCA1 expr up 5.6µM
CCOC(=O)c1ccc(NC(=O)N(CC)CC)cc1	BRCA1 expr up 2.5µM
CC(C)(C)c1ccc(C(=O)NCC2CCCN2S(=O)(=O)c2ccccc2)cc1 (configuration not stated)	EPAC1 antag inconclusive, EPAC1 agonist 44.7µM
O=C(O)c1ccc2c(c1)ncn2-c1ccc(F)c(F)c1	none (no result: EPAC1 antag, EPAC1 agonist, EPAC2 antagonist, EPAC2 agonist)
CCc1nnc(NS(=O)(=O)c2ccc(N/C=C\C(=O)c3ccc4ccccc4c3)cc2)s1	EPAC1 antag 50µM
CCCc1cc(=O)n2[nH]c(-c3ccc(C)cc3)cc2n1	BRCA1 expr up 1.41µM
CC1(C)CC(=O)C=C(c2ccc(-c3ccccc3)cc2)C1=O	BRCA1 expr up 13µM (no result: RGS4 inh)
Clc1ccccc1CSc1nnc(-c2ccncc2)o1	BRCA1 expr up 8.91µM
COc1cc(/C=C/C(=O)O)cc(S(=O)(=O)Nc2ccccc2C(=O)NCc2ccco2)c1OC	none
Nc1ccc(O)c2c(=O)cc(-c3ccccc3Cl)oc12	BRCA1 expr up 2.8µM
CCOC(=O)c1ccc(NC(=O)Nc2ccccn2)cc1	BRCA1 expr up 5µM
CCCN1CNC(=S)N(c2ccccc2OCC)C1	none
O=C(Nc1ccc(C(=O)O)cc1)/C(=C\C=C\c1ccccc1)NC(=O)c1ccccc1Br	BRCA1 expr up 10µM
CC(=O)c1cccc(NC(=O)c2cc(C(C)C)on2)c1	BRCA1 expr up 3.16µM
CCCCS/C(N)=N/N=C/c1ccccc1O	BRCA1 expr up 7.94µM
Cc1cc(-c2ccco2)c(C#N)c2nc3ccccc3n12	EPAC2 agonist inconclusive, BRCA1 expr up 2.82µM
CN(C)S(=O)(=O)Nc1ccc(-c2cn3ccsc3n2)cc1	BRCA1 expr up 11µM (no result: EPAC1 antag, EPAC1 agonist, EPAC2 antagonist, EPAC2 agonist)
CCc1ccc(C(=O)NC2CCCCC2)s1	BRCA1 expr up 3.5µM
CCCC(=O)Nc1ccc(C(=O)COC(=O)C2CC2C)cc1 (configuration not stated)	BRCA1 expr up 11µM
O=[N+]([O-])c1cccc(/C=N/N2CCN(c3ccccn3)CC2)c1	BRCA1 expr up 8.9µM
NC(=O)C1CCN(c2ccc(S(=O)(=O)N3CCCCC3)cc2[N+](=O)[O-])CC1	none
CN1CCS/C1=C\C=C1/SC(=S)N(CC(=O)O)C1=O	EPAC1 agonist 22µM, EPAC2 agonist inconclusive
Nc1ncnc2c1nc(Br)n2[C@@H]1O[C@@H]2COP(=O)(O)O[C@H]2[C@H]1O	EPAC1 antag 1.3µM, EPAC1 agonist 11µM, EPAC2 antagonist 2.5µM, EPAC2 agonist inconclusive
O[C@H]1c2ccccc2[C@H](Cc2cncs2)[C@@H]1Br	none
CC(/C=C1\SC(=S)N(CCCC(=O)Nc2ccc(C(=O)O)c(O)c2)C1=O)=C\c1ccccc1	EPAC1 antag inconclusive, EPAC2 antagonist inconclusive
C/C(=N/NC(=O)c1cccs1)c1ccco1	BRCA1 expr up 13µM
COc1ccc(NC(=O)/C=C/c2ccc(F)cc2)cn1	none
COc1ccc(CCn2c(=N)c(S(=O)(=O)c3ccc(C)cc3)cc3c(=O)n4ccccc4nc32)cc1	EPAC2 antagonist 89µM
Cc1occc1C(=O)NC1CCCCCCC1	BRCA1 expr up 14µM
O=C(Cn1nnc(-c2ccccc2)n1)N1CCCCC1	none
O=c1c(Br)c(N2CCOCC2)cnn1-c1ccccc1	BRCA1 expr up 13µM
COc1ccc(NC(=O)c2cc(Cl)ccc2Cl)c([N+](=O)[O-])c1	none
COc1ccc(NC(=O)C2CCCN(S(=O)(=O)c3ccc4c(c3)oc(=O)n4C)C2)cc1OC (configuration not stated)	none
CCSc1nnc(NC(=O)c2ccc3c(c2)OCO3)s1	BRCA1 expr up inconclusive
N/C(=N\OC(=O)c1ccc(Br)cc1)c1ccncc1	BRCA1 expr up 4µM
Cc1occc1C(=O)NNC(=O)C1CCCC1	none
CCN(CC)c1cc(Cl)c2nonc2c1N	RGS4 inh inconclusive
C/C(=N\NC(=O)C(c1ccccc1)c1ccccc1)c1ccc(O)cc1	EPAC1 antag inconclusive
CSc1ccc(/C=C/C(=O)OCC(=O)NC2CCCC2)cc1	none (no result: RGS4 inh)
COc1cccc(-c2nn(Cc3ccccc3)cc2CO)c1	BRCA1 expr up 12.6µM
CC(C)(C)c1ccc(-c2nnc(NC(=O)c3ccccc3)s2)cc1	BRCA1 expr up 3.16µM
COc1ccc(C(=O)/C=C/c2ccc(N(C)C)cc2)c(OC)c1	EPAC1 agonist 100µM
CCn1ccc(C(=O)Nc2ccc(Cl)cn2)n1	BRCA1 expr up 2.5µM
C[C@H](CO)N1C[C@H](C)[C@@H](CN(C)C(=O)NC2CCCCC2)Oc2ccc(NS(=O)(=O)c3cccs3)cc2C1=O	none
CCOc1ccc(N(CC(=O)Nc2ccccc2)S(C)(=O)=O)cc1	none
Cc1cccc(-c2ncc(S(=O)(=O)C(C)(C)C)c(N)n2)c1	BRCA1 expr up 5.01µM
C(=C\c1nc(-c2cccnc2)no1)/c1ccccc1	BRCA1 expr up 2.8µM
O=S(=O)(NC1CCN(S(=O)(=O)c2c(F)cccc2F)C1)c1ccc2c(c1)OCCO2 (configuration not stated)	none
Cc1ccc(C2CC(c3cccs3)=NN2C(=O)c2ccco2)o1 (configuration not stated)	EPAC2 antagonist 28µM
Cc1ncoc1C(=O)N1CCc2c([nH]c3ccccc23)C1C(C)(C)C (configuration not stated)	none
CC(C)c1cc(N2CCN(C(=O)c3ccco3)CC2)n2c(nc3ccccc32)c1C#N	none
O=C1c2ccccc2C(=O)N1CCCc1nc(-c2ccncc2)no1	none
CCOC(=O)Cc1cc(=O)n2[nH]c(-c3ccc(Cl)cc3)cc2n1	none
Nc1ccc2cc3[nH]c4cc(N)ccc4c3nc2c1	EPAC1 agonist 89µM, EPAC2 agonist 56µM
COc1ccc(NC(=O)CN2C(=O)C(c3ccc(C(C)(C)C)cc3)=NC2(C)C)cc1Cl	none (no result: EPAC1 antag, EPAC1 agonist, EPAC2 antagonist, EPAC2 agonist, BRCA1 expr up)
